The list is not random: actives were taken first. Their share in the collection is about 21%.
Pf growth 96h = P. falciparum growth inhibition at 96 hours; P. falciparum luciferase reporter growth, 96 h; Potency, µM (highest dose often 28.7 µM), without a hit: top-dose activity change, negative = inhibition, usual class: inhibitors; 6.9% of 320,000 active; note: potency is the fitted concentration of half-maximal effect; % is set by controls: 0 for no effect and ±100 for the full control effect
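Parasite growth measured via integrated firefly luciferase reporter in P. falciparum. Infected erythrocytes at 2% hematocrit, 0.05% parasitemia final were treated 96 hours at 37 C under 5% CO2, and luminescence was read.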
Shiga inhibitor = Shiga toxin inhibition | Vero cells, Shiga toxin protein synthesis inhibition reporter | inhibition, % at 38.7 µM | 9.2% of 290,000 active; in the data active = inhibition mostly above about 28%, no sharp cut-off; inactive = mostly below about 43%; note: 0% is about no effect
Pf growth 48h = inhibits P. falciparum growth in the first generation, 48 h | 5.9% of 310,000 active | P. falciparum luciferase growth in erythrocytes, 48 h | Potency, µM (doses to about 28.7 µM), without a hit: at the top dose activity change, negative = inhibition, usual class: inhibitors; note: potency is the fitted concentration of half-maximal effect; % is set by controls: 0 for no effect and ±100 for the full control effect
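Erythrocytes infected with P. falciparum carrying an integrated firefly luciferase reporter (2% hematocrit, 0.1% parasitemia final) were exposed to compounds in RPMI 1640 with 0.5% Albumax at 37 C, 5% CO2. Growth inhibition was scored as reduced luminescence.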
CHX counter = counter-screen hit for Shiga toxin inhibitors, cycloheximide; cell reporter, cycloheximide protein synthesis inhibition counterscreen; max response, %; 12% of 300,000 active; in the data active = max response mostly above about 13%, no sharp cut-off; inactive = mostly below about 14%; note: read at 38.3 µM for the half of the compounds with a filed dose; 0% is about no effect
* hit, by the source's call; i = inactive; ? = inconclusive; nt = no result shown; + = active, no number. Unless noted, calls come from the whole dose curve; as a rule, active = well fitted inhibition curve with a large enough effect; inconclusive = small, poorly fitted or top-dose-only effect, or another doubt; inactive = no such curve, though single readings can be large or run the other way.

SMILES	Pf growth 96h	Shiga inhibitor	Pf growth 48h	CHX counter
Cc1ccc(CN2CCN(Cc3cccn3-c3ccccn3)CC2CCO)cc1 (stereo not drawn)	46.4%	-9.9	-0.9%	0.7
CC1CCCC/C1=N\NC(=S)Nc1cccnc1 (stereo not drawn)	1.4%	17.7	0.0%	4.2
CC(=O)c1ccc(-c2c(C3C4C=CCCC4(C)C(=O)N3Cc3ccccc3)ccc3ccccc23)cc1 (stereo not drawn)	nt	0.1	nt	-7.8
COc1ccc(NC(=O)c2cc3ccccc3[nH]2)cc1	113.5%	64.4*	131.3%	40.2*
O=C(CCn1cccc1)Nc1cccc(F)c1	11.7µM*	10.8	13.4%	-1.9
COc1ccccc1N1C(=O)C(Cl)=C(N2CCCC2)C1=O	9.28µM*	nt	22.7%	-1.3
COC(=O)C1CCN(C(=O)c2sc3nc(-c4ccc(F)cc4)cn3c2C)CC1	?	36.6*	-27.4%	16.0*
O=C(CCNc1cc(Cl)cc(Cl)c1)c1cccs1	111.3%	42.5	18.6%	17.6*
Cc1nnc(NC(=O)c2ccccc2Br)s1	58.2%	91.7	65.4%	23.7*
CCc1ccccc1N1C(=O)C(Cl)=C(N2CCOCC2)C1=O	1.47µM*	nt	0.6%	-2.6
O=C(OCC(=O)N1CCCC1)c1c2c(nc3ccccc13)CCCCC2	?	5.8	-6.4%	2.7
CCCCCCN(C(=O)CCCCCN1C(=O)NC(c2ccc([N+](=O)[O-])cc2)C(C(=O)OCc2ccccc2)=C1C)C(C(=O)NCCCC)c1ccc(OCC(=O)OC)c(C(=O)OC)c1 (stereo not drawn)	3.29µM*	-3.6	1.85µM*	1.1
Cc1cc(NC(=O)c2ccccc2[N+](=O)[O-])ccc1Br	?	133.9*	69.2%	50.5*
O=C(NC(=S)N(Cc1ccccc1)Cc1ccccc1)c1ccccc1F	20.0%	16.6	-4.3%	-1.9
CNC(=O)C(=O)NCCN1CCN(S(=O)(=O)c2ccc3ccccc3c2)CC1	-0.7%	-13.1	142.0%	-2.3
CCOC(=O)CN(C(=O)CSc1nnc(C)n1-c1ccccc1)c1ccccc1	5.4%	2.3	0.7%	11.0
Cc1oc(-c2ccccc2Cl)nc1CN1CCCC1c1ccc(F)cc1 (stereo not drawn)	6.57µM*	-14.8	?	4.9
CN1CCN(S(=O)(=O)c2ccc(N(C)Cc3cccc(F)c3)nc2)CC1	16.6%	nt	9.3%	nt
O=C(NNc1c2ccccc2nc2ccccc12)c1ccc(O)cc1	-101.5%	-6.9	?	23.5*
O/N=C/c1ccc2cccc(O)c2n1	?	44.1*	-12.0%	7.8*
COc1ccc(OCCCC(=O)Nc2nc(-c3ccccn3)cs2)cc1	?	8.2	?	4.4
COc1cc(OC)c(OC)cc1CN1CCN(Cc2ccco2)CC1	?	-7.9	0.0%	1.5
O=C(O)/C=C/C(=O)Nc1ccc(Oc2ncnc3cc(Cl)ccc23)nc1	46.0%	58.4*	40.0%	26.5*
CC(C)C[C@@H](CSc1ccccc1)N1CCN(C)CCC1=O	-29.3%	24.3	21.4%	17.6*
CN1C(N)=NC(=O)/C1=C/c1ccc(OC(F)(F)F)cc1	18.4%	40.5*	-8.9%	32.5*
SMILES	Pf growth 96h	Shiga inhibitor	Pf growth 48h	CHX counter
CC(C)CCN1CCN(Cc2cccn2-c2cccnc2)CC1CCO (stereo not drawn)	?	-17.6	-9.0%	-1.2
Cn1c(C(=O)N2CCN(C(=O)c3ccco3)CC2)cc2c(=O)n3ccccc3nc21	4.65µM*	10.8	19.0%	-2.3
O=C(NCc1ccccc1)/C(=N\O)c1ccccc1	8.5%	54.0*	86.1%	21.3*
CCOC(=O)c1nc(Nc2cc(Cl)ccc2OC)c2ccccc2n1	0.0%	-6.1	4.4%	0.8
C/C=C(\C)C(=O)OC1C(C)=C2C(C1OC(=O)CCCCC)C(C)(OC(C)=O)CC(OC(=O)CCC)C1(O)C2OC(=O)C1(C)O (stereo not drawn)	2.94µM*	1.8	4.15µM*	-7.1
COc1ccc(/C=C2/C(=O)N=C(N)N2C)cc1OC	11.7µM*	10.9	2.1%	1.0
Cc1ccc2[nH]c(C(=O)N3CCOCC3)cc2c1	-5.8%	16.5	3.1%	+
COc1ccc2c(=O)c3c(=O)n(Cc4ccco4)c(-c4ccccc4)nc3oc2c1	nt	-15.9	11.7µM*	12.7
O=C(c1ccc2c(c1)OCO2)C1CCCN(C(=O)c2cnn(Cc3ccccc3)c2)C1 (stereo not drawn)	429.5%	37.7*	-6.4%	21.2*
CC1CCN(C(=O)CNC(=O)Cc2ccccc2)CC1	55.2%	30.0*	28.0%	23.2*
COc1cc(OC)c(OC)cc1CNC(C)C(O)c1ccccc1 (stereo not drawn)	-19.3%	-12.4	-13.5%	-4.2
CC1CCCC(C)N1/N=C/c1ccc(N(C)C)cc1 (stereo not drawn)	5.6%	23.8	0.7%	11.8
O=S(=O)(NCc1cc(-c2ccc(Cl)cc2)no1)c1ccccc1	-7.5%	-6.8	5.0%	1.6
COc1ccc2cc(C(C)C(=O)N3CCC(C)CC3)ccc2c1 (stereo not drawn)	?	34.0	?	-2.4
Cc1cc(=O)[nH]c(SCC(=O)NC2CCCCC2)n1	16.6%	2.3	?	-2.8
COc1ccc(N(CC(=O)Nc2cc(Cl)ccc2C)S(=O)(=O)c2c(C)n[nH]c2C)cc1	?	-3.2	?	-2.6
COc1ccc(CN2CC[C@@H](N3CCOCC3)[C@H](O)C2)cc1F	?	16.8	0.6%	-2.2
COc1cccc(C(c2ccccc2)N2C3CCC2CN(S(=O)(=O)c2ccc(F)cc2)CC3)c1 (stereo not drawn)	-0.5%	nt	2.08µM*	nt
CN(Cc1ccc(F)cc1)C(=O)CNC(=O)C1CCCCC1	8.9%	-25.8	18.5%	3.5
O=C(c1ccc2c(c1)OCO2)C1CCCN(Cc2ccc(F)c(F)c2)C1 (stereo not drawn)	?	-7.6	6.8%	1.0
COC(=O)C1=C(c2ccc(F)cc2OCc2ccccc2)C[C@@H]2CC[C@H]1N2C(=O)NC1CCN(Cc2ccccc2)CC1	?	nt	13.1µM*	nt
O=S(=O)(O)c1nc2ccccc2n1Cc1ccccc1	?	7.5	1.2%	1.2
COc1cc(NC(=O)c2ccc(Cl)cc2)c(Cl)cc1NC(=O)c1cccnc1	22.3%	-10.8	35.7%	3.7
NS(=O)(=O)c1ccc(NC(=O)COC(=O)COc2ccc(Br)cc2)cc1	20.5%	-10.4	0.0%	-1.9
COc1ccc(-c2cn3cc(Cl)ccc3n2)cc1OC	28.0%	92.0*	47.2%	21.4*
SMILES	Pf growth 96h	Shiga inhibitor	Pf growth 48h	CHX counter
Cc1ccccc1NC(=S)NCCc1ccc(S(N)(=O)=O)cc1	9.5%	-10.8	?	-0.9
COc1ccc(/C=C2/SC(=S)N(CCC(=O)O)C2=O)cc1	47.3%	12.2	-13.4%	-4.6
Cc1cc(C)nc(NCCCc2ccccc2)n1	13.1µM*	7.2	-27.4%	-1.1
COCC(=O)c1[nH]c2ccccc2c1C	3.7µM*	-2.0	1.0%	11.3
Nc1ccccc1-c1nc2ccccc2c(=O)o1	?	29.1*	-7.0%	17.5*
CCC(=O)N(CCC(c1ccco1)C(C)C)Cc1ccccc1 (stereo not drawn)	?	-4.3	?	-1.5
COc1ccc(Nc2nc(-c3c(C)nc4ncccn34)cs2)cc1	?	-22.2	?	-3.1
CCn1ccnc1CN1CCN(CC(C)C)C(CCO)C1 (stereo not drawn)	0.4%	-3.4	6.5%	2.3
O=C(Nc1ccccc1)n1ccc(-c2ccc(-n3ccnc3)cc2)n1	83.6%	40.4*	133.4%	42.6*
N#C/C(=C\c1ccccc1OCC(=O)O)c1nc2ccccc2[nH]1	-2.4%	13.8	nt	8.3*
